Pol kappa inh-1 – inhibitors of human DNA polymerase kappa; Q9UBT6; purified Pol kappa, fluorescent DNA synthesis assay, 10 min; Potency, µM (titrated, usually from 107 µM), actives largely listed as inhibitors; 400,000 tested, 0.53% active; AID 588579
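Inhibition of 10 nM Pol kappa is measured by a fluorescent read-out at 0 and 10 min following addition of 50 nM substrate (final), with a 15-min room-temperature compound preincubation.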
Pol eta inh-1 – blocks human DNA polymerase eta activity. 390,000 tested, 1.2% active. recombinant Pol eta, fluorescent DNA replication assay. Potency, µM (highest dose often 114 µM), actives largely listed as inhibitors. Q9Y253
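Pol eta (10 nM) was preincubated with compounds for 15 min at room temperature, after which fluorescent replication substrate (50 nM final) was added to start the reaction. Fluorescence was read kinetically at 0 and 10 min.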
FEN1 inhibitor – inhibitors of human flap endonuclease 1; Recombinant FEN1 flap cleavage, fluorescence, 15 min; Potency, µM (top dose mostly 114 µM), most hits filed as inhibitors; 390,000 tested, 0.35% active; AID 588795; further: nearly all actives have a fitted effect of over 65% in size
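Compounds are tested as a concentration series against 10 nM FEN1; after a 15 min room-temperature preincubation, 50 nM substrate starts cleavage, with plate reads at 0 and 15 min. Normalized responses are fitted by a Hill equation.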
Pol iota inh – blocks human DNA polymerase iota activity. Q9UNA4. Pol iota fluorescent replication assay, 10 min. Potency, µM (series often up to 115 µM), actives largely listed as inhibitors. 390,000 tested, 1% active. AID 588590
Target sequence (Q9UNA4 whole entry, looked up): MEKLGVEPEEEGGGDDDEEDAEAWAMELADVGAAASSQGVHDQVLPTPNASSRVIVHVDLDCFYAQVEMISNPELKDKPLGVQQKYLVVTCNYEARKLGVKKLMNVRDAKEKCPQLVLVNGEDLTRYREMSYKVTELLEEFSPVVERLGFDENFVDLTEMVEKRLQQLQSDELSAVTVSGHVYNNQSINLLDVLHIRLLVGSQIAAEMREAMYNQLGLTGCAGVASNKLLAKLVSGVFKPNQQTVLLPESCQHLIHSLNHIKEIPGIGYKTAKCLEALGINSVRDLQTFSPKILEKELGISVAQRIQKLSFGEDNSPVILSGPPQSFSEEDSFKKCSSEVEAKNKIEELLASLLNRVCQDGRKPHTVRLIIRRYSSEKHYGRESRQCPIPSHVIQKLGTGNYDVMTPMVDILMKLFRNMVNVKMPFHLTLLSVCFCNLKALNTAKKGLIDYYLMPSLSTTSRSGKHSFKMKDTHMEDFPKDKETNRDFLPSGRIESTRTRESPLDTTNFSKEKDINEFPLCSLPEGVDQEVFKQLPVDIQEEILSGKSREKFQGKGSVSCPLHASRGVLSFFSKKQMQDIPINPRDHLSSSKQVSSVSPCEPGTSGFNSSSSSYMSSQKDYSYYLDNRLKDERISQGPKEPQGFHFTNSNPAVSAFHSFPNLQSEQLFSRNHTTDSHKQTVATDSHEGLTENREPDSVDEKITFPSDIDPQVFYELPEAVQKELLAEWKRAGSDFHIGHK
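Pol iota at 10 nM preincubated 15 min with compounds at room temperature; reaction started with fluorescent substrate, 50 nM final. Fluorescence read kinetically at 0 and 10 min; buffer-only wells as negative control.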
POLB inh – DNA polymerase beta (human) inhibition; AID 485314; Pol beta primer extension/strand displacement, fluorescence kinetic; Potency, µM (series often up to 114 µM), usual class: inhibitors; P06746; 340,000 tested, 1.3% active
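Reaction started by 50 nM substrate onto compound-treated Pol beta (10 nM, 15 min preincubation, room temperature); plates read at 0 min and 10 min. Normalized concentration-effect data fitted by four-parameter Hill equation.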
WRN helicase inh – blocks human WRN helicase; AID 651768; WRN helicase unwinding, fluorescent forked duplex, kinetic; Potency, µM (top dose mostly 114 µM), hits mostly inhibitors; Q14191; 360,000 tested, 0.46% active; further: nearly all actives have a fitted effect of over 55% in size
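Kinetic red-fluorescence monitoring (525/598 nm) tracks WRN helicase activity after 100 nM fluorophore-quencher forked duplex and 2 mM ATP are added to 20 nM enzyme pretreated 15 min at room temperature with compound.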
GALK confirm – galactokinase (human) inhibition, confirmation. AID 2015. 150 tested, 70% active. purified GALK, Kinase-Glo ATP depletion luminescence. Potency, µM (series often up to 115 µM), most hits filed as inhibitors. shares compounds with Pol eta inh-1
GALK redox cs – counter-screen for GALK inhibitors: redox cycling H2O2 generation; shares compounds with Pol eta inh-1; Phenol red-HRP H2O2 redox cycling, absorbance 600 nm; Potency, µM (series often up to 115 µM), most hits filed as inhibitors; 150 tested, 40% active; AID 2035
HEK293 tox – counter-screen for GALK inhibitors: HEK293 cell cytotoxicity | shares compounds with Pol eta inh-1 | HEK-293 viability, ATP luminescence (CellTiter-Glo), 24/48 h | 170 tested, 10% active | Potency, µM (highest dose often 46.1 µM), most hits filed as inhibitors
Pol kappa inh-2 – Pol kappa (human) inhibition, cherry-pick confirmation; shares compounds with Pol eta inh-1; purified Pol-kappa, fluorescent strand-displacement substrate; Potency, µM, most hits filed as inhibitors; 920 tested, 76% active; AID 720501
Pol eta inh-2 – confirmation of human DNA polymerase eta inhibitors | Potency, µM, most hits filed as inhibitors | shares compounds with Pol eta inh-1 | 2,600 tested, 64% active | Pol eta primer extension, TAMRA/BHQ fluorescence, 10 min
A number is an active result; i = inactive; ? = inconclusive; nt = no result shown; [ ] = dose if it differs, or a comment. Most compounds without a hit are left out; they make up all but 2.4% or so of the library. The call rests on the fitted dose curve; in most records, active means well fitted curve in the direction sought with a large enough effect; inconclusive means small, poorly fitted or top-dose-only effect, or another doubt; inactive means no such curve, though single readings can be large; an effect the other way counts as inactive or inconclusive.

SMILES | Pol kappa inh-1 | Pol eta inh-1 | FEN1 inhibitor | Pol iota inh | POLB inh | WRN helicase inh | Pol eta inh-2 | others
COc1cc(Br)cc2cc(C(=O)N3CCN(C(=O)c4ccco4)CC3)c(=O)oc12 | ? | 79µM | i | 32µM | i | ? | 85
CC(C)CNC(=O)C1(C)CCCCCN1C(=O)c1csnn1 (centres undefined) | nt | nt | nt | nt | nt | i | nt
Cc1nc2ccccc2n1CC(=O)OCC(=O)Nc1ccc2c(c1)OCCO2 | i | i | i | i | i | i | nt
CCOc1ccc(C(=O)c2cn(CC(=O)Nc3cc(OC)cc(OC)c3)c3ccc(F)cc3c2=O)cc1 | i | ? | i | ? | 14µM | nt | nt | Pol kappa inh-2=?
Cn1c2ccccc2c(=O)n2c(=O)c3ccccc3cc12 | nt | nt | nt | nt | i | nt | nt | GALK confirm=11µM;GALK redox cs=9.4µM;HEK293 tox=i
COc1ccc(Cn2c(C(=O)O)c(CNC3CCCCCC3)c3ccc(OC)cc32)cc1 | i | i | i | i | i | nt | nt
CCCOc1cc2c(C#N)c(N3CCCC3)nc(N)c2c(N)n1 | i | 44.7µM | i | ? | nt | i | ?
CCOC(=O)c1c(C)n(CC(COC(C)=O)OC(C)=O)c2ccc(OC(C)=O)cc12 (centres undefined) | i | i | i | i | i | i | nt
COc1cc(/C=C2/C(=N)N3C(=NC2=O)SN=C3S(=O)(=O)C(C)C)ccc1OS(=O)(=O)c1ccccc1 | nt | nt | nt | nt | ? | nt | nt | GALK confirm=?;GALK redox cs=i;HEK293 tox=i
C[C@@H]1CCC2[C@](C)(CO)[C@@H](O)CC[C@]2(C)[C@@]12CC[C@@](CO)(CC(=O)O)O2 (some centres undefined) | i | i | i | i | i | i | nt
O=C1CC(c2ccccc2)CC2=C1C1(CCCCC1)N=C(Nc1nc3ccccc3o1)N2 (centres undefined) | nt | nt | nt | nt | nt | nt | nt | HEK293 tox=i
N#C/C(=C(/O)c1cc2ccccc2o1)c1nc2ccccc2s1 | i | i | i | i | i | i | nt | GALK confirm=?;GALK redox cs=i;HEK293 tox=i
CC(=O)Nc1sc2c(c1-c1nc3ccccc3s1)CCSC2 | nt | nt | nt | nt | nt | nt | 75.7
CC1(C)OC(=O)C(=CNc2cccc(O)c2)C(=O)O1 | i | i | i | i | i | i | nt
COc1ccc(C(=O)Nc2cc3c(cc2Cl)OCCCO3)cc1 | i | i | i | i | i | i | nt
COc1ccc(CCNC(=O)c2c(C)oc3ncn(CC(C)C)c(=O)c23)cc1OC | i | i | i | i | i | nt | nt
COc1cc(C(=O)NC2CC(C)(C)Cc3c2cnn3-c2ccccc2)cc(OC)c1OC (centres undefined) | i | i | i | i | ? | i | nt
Cc1cc(NC2=CC(=O)C(=O)c3ccccc32)no1 | i | 22.4µM | i | ? | nt | i[11.6 µM] | ?
COC(=O)c1ccc([C@H]2Nc3ccc(S(=O)(=O)Nc4ccc(F)cc4)cc3[C@H]3C=CC[C@H]32)cc1 | i | i | i | i | i | nt | nt
CCCC1=NN2C(=N)/C(=C\c3cc(C)n(Cc4ccccc4)c3C)C(=O)N=C2S1 | i | i | i | i | i | i | nt
Cc1sc2ccccc2[n+]1CCCCI | i | nt | ? | ? | nt | nt | nt
CC(C)c1nc(NCC2CCCO2)c(C#N)c2c1COC(C)(C)C2 (centres undefined) | i | i | i | i | i | i | nt
C=CCn1c(SCc2nc3sc(C(=O)O)c(C)c3c(=O)[nH]2)nnc1-c1ccc(C(C)(C)C)cc1 | 35.5µM | 7.08µM | 44.7µM | ? | 22.4µM | ? | 30.1 | Pol kappa inh-2=11.9
CC(=O)Nc1ccc(S(=O)(=O)Nc2nc3n(n2)C(c2ccccc2)C=C(c2ccc(Cl)cc2)N3)cc1 (centres undefined) | i | ? | i | i | i | nt | ?
O=S(=O)(Nc1nc2n(n1)C(c1ccccc1)C=C(c1ccc(Cl)cc1)N2)c1ccccc1 (centres undefined) | i | 89.1µM | i | i | i | nt | ? | Pol kappa inh-2=67
SMILES | Pol kappa inh-1 | Pol eta inh-1 | FEN1 inhibitor | Pol iota inh | POLB inh | WRN helicase inh | Pol eta inh-2 | others
CCOC(=O)c1cc(NC(=O)CC(C)(C)CC(=O)O)ccc1N1CCCCC1 | i | i | i | i | i | i | nt
CC(=O)c1ccc(S(=O)(=O)N(CCCO)Cc2cc3cc(C)ccc3[nH]c2=O)cc1 | i | 50.1µM | i | ? | 39.8µM | i | 60.1
Cc1ccc(-n2nc3ccc(NC(=O)/C=C/c4ccco4)cc3n2)cc1 | ? | ? | i | 25.1µM | 31.6µM | i | ?
O=C(C=C1SCCS1)/C=C/c1ccco1 | ? | 17.8µM | i | 35.5µM | 22.4µM | ? | ?
CN(C)n1cccc1/C=C(\C#N)S(=O)(=O)c1ccc(Cl)cc1 | i | i | i | i | i | i | nt
CNC(=S)NNC(=O)c1sccc1C | i | i | i | i | i | i | nt
CCCc1cc(=O)[nH]c(SCC(=O)Nc2sccc2C#N)n1 | ? | ? | ? | 18µM | nt | ? | ?
COc1ccc(/C=C2\SC(=S)N(NC(=O)c3ccncc3)C2=O)cc1OC | nt | nt | nt | nt | i | nt | nt
O=C1Nc2ccccc2Oc2cc(Oc3ccccc3)ccc21 | ? | nt | i | 79.4µM | i | nt | ?
Cc1ccc(C(=O)O)cc1-n1c(C)cc(C=O)c1C | ? | 20µM | i | 28µM | 18µM | i | 60
COc1ccccc1-c1nnc(SC/C(O)=C(\C#N)c2nc3ccccc3[nH]2)n1C1CCCCC1 | i | ? | i | i | i | i | nt
O=C(c1c[nH]c2ccccc12)N1CCN(Cc2ccccc2)CC1 | i | i | i | i | i | i | nt
O=C(CSc1nc2ccsc2c(=O)n1NC(=O)c1ccccc1)NCc1ccco1 | 79.4µM | 44.7µM | i | 50.1µM | ? | ? | ?
COc1cc(/C=C/C(=O)O)cc(S(=O)(=O)NNC(=O)c2cc(C)oc2C)c1OC | ? | 17.8µM | i | 22.4µM | nt | i | ?
Cc1cccc(NC(=O)CNC(=O)CSc2ncccn2)c1C | i | i | i | i | nt | i | nt
O=C(Nc1ccc(S(=O)(=O)Nc2nccs2)cc1)c1ccc(=O)[nH]c1 | ? | 20µM | i | ? | 50µM | ? | 43 | Pol kappa inh-2=67
COc1ccc(CNC(=O)C2CCN(c3nnc(C)c4c(C)n(-c5ccc(C)cc5)nc34)CC2)cc1 | i | i | i | i | i | nt | nt

Screens as filed in PubChem BioAssay.
